Experimental data published in the supplement of paper PMC4709259.
Where a name gives a salt, the structure may show the parent alone. ± gives the standard deviation.

Test system: Jurkat
Assay: mean cell size (FSC-A) relative to DMSO control (fraction of control); higher = larger cells
Settings: 48 h
Procedure, shortened: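 Jurkat cells seeded at 600 cells/µl were incubated 1 h, then exposed for 48h to the Enzo Screen-Well FDA Approved Drug Library v2.0 at 25µM in 0.9% (v/v) final DMSO. Drugs that cut counts below 20% of controls were diluted 10-fold and retested, down to 25nM. Cell count and mean cell size (forward scatter area) were read on an Accuri C6 flow cytometer, relative to solvent-only controls. Plates held 6-12 controls; values are means of 3 biological replicates.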

Structure (SMILES) | mean cell size
CC[C@@]1(O)C(=O)OCc2c1cc1n(c2=O)Cc2cc3c(CN(C)C)c(O)ccc3nc2-1 [Topotecan·HCl] (concentration: 25 nM) | 1.31 ± 0.064
CCCc1nc2c(C)cc(-c3nc4ccccc4n3C)cc2n1Cc1ccc(-c2ccccc2C(=O)O)cc1 [Telmisartan] (concentration: 25 µM) | 0.951 ± 0.032
Cc1[nH]cnc1CN1CCc2c(c3ccccc3n2C)C1=O [Alosetron·HCl] (concentration: 25 µM) | 0.954 ± 0.059
Clc1ccc2c(c1)CCc1cccnc1C2=C1CCNCC1 [Desloratadine] (concentration: 25 µM) | 1 ± 0.05
CN1C(C(=O)Nc2ccccn2)=C(O)c2ccccc2S1(=O)=O [Piroxicam] (concentration: 25 µM) | 0.9597 ± 0.0066
CCOc1ccc2ccccc2c1C(=O)N[C@@H]1C(=O)N2[C@@H]1SC(C)(C)[C@@H]2C(=O)O [Nafcillin·Na] (concentration: 25 µM) | 0.954 ± 0.025
O=C1CN(/N=C/c2ccc([N+](=O)[O-])o2)C(=O)N1 [Nitrofurantoin] (concentration: 2.5 µM) | 0.955 ± 0.019
CO[C@H]1O[C@@H]2O[C@@]3(C)CC[C@H]4[C@H](C)CC[C@@H]([C@H]1C)[C@@]24OO3 [Artemether] (concentration: 25 µM) | 0.912 ± 0.047
COc1ccc2[nH]c([S@@+]([O-])Cc3ncc(C)c(OC)c3C)nc2c1 [Esomeprazole Potassium] (concentration: 25 µM) | 0.98 ± 0.027
O=C1c2c(O)ccc(O)c2C(=O)c2c(NCCNCCO)ccc(NCCNCCO)c21 [Mitoxantrone·HCl] (concentration: 25 nM) | 1.43 ± 0.11
COc1cc2ncnc(Nc3ccc(F)c(Cl)c3)c2cc1OCCCN1CCOCC1 [Gefitinib] (concentration: 2.5 µM) | 1.04 ± 0.045
O=C(O)C(=O)O.[NH-][C@@H]1CCCC[C@H]1[NH-].[Pt+2] [Oxaliplatin] (concentration: 25 µM) | 1.01 ± 0.034
CC[C@H](C)C(=O)O[C@H]1C[C@H](O)C=C2C=C[C@H](C)[C@H](CC[C@@H](O)C[C@@H](O)CC(=O)O)[C@H]21 [Pravastatin·Na] (concentration: 25 µM) | 1.07 ± 0.028
Cc1nnc(C(C)C)n1C1C[C@H]2CC[C@@H](C1)N2CC[C@H](NC(=O)C1CCC(F)(F)CC1)c1ccccc1 (stereo in doubt) [Maraviroc] (concentration: 25 µM) | 1 ± 0.044
CC1(C)S[C@@H]2[C@H](NC(=O)Cc3ccccc3)C(=O)N2[C@H]1C(=O)O [Penicillin G Potassium (Benzylpenicillin)] (concentration: 25 µM) | 0.948 ± 0.019
Clc1ccc(COC(Cn2ccnc2)c2ccc(Cl)cc2Cl)c(Cl)c1 (centres undefined) [Miconazole] (concentration: 25 µM) | 0.976 ± 0.04
N[C@@H](Cc1cc(I)c(Oc2cc(I)c(O)c(I)c2)c(I)c1)C(=O)O [Levothyroxine·Na] (concentration: 25 µM) | 1.02 ± 0.059
CN[C@@H]1[C@H](O)[C@H](NC)[C@H]2O[C@@]3(O)C(=O)C[C@@H](C)O[C@H]3O[C@@H]2[C@H]1O [Spectinomycin·HCl Pentahydrate] (concentration: 25 µM) | 1.05 ± 0.014
CN(C/C=C/c1ccccc1)Cc1cccc2ccccc12 [Naftifine·HCl] (concentration: 25 µM) | 0.956 ± 0.028
CCc1cccc2c3c([nH]c12)C(CC)(CC(=O)O)OCC3 (centres undefined) [Etodolac] (concentration: 25 µM) | 1.08 ± 0.042

Structure (SMILES) | mean cell size
CN(C)/N=N/c1[nH]cnc1C(N)=O [Dacarbazine] (concentration: 25 µM) | 0.981 ± 0.048
CC(C)OC(=O)CCC/C=C\C[C@@H]1[C@@H](/C=C/[C@@H](O)COc2cccc(C(F)(F)F)c2)[C@H](O)C[C@@H]1O [Travoprost] (concentration: 25 µM) | 0.92 ± 0.022
COCC1=C(C(=O)OC(C)OC(=O)OC(C)C)N2C(=O)[C@@H](NC(=O)/C(=N\OC)c3csc(N)n3)[C@H]2SC1 (some centres undefined) [Cefpodoxime Proxetil] (concentration: 25 µM) | 0.94 ± 0.021
C[C@H]1[C@H](NC(=O)/C(=N\OC(C)(C)C(=O)O)c2csc(N)n2)C(=O)N1S(=O)(=O)O [Aztreonam] (concentration: 25 µM) | 0.927 ± 0.022
Nc1nc2c(ncn2COCCO)c(=O)[nH]1 [Acyclovir (Acycloguanosine) Zovirax] (concentration: 25 µM) | 0.977 ± 0.028
Cc1ccc(Nc2nccc(N(C)c3ccc4c(C)n(C)nc4c3)n2)cc1S(N)(=O)=O [Pazopanib·HCl] (concentration: 25 µM) | 0.9554 ± 0.0092
C[C@@H]1[C@H](O)[C@@H](C)/C=C/C=C/C=C/C=C/C=C/C=C/C=C/[C@H](O[C@@H]2O[C@H](C)[C@@H](O)[C@H](N)[C@@H]2O)C[C@@H]2O[C@](O)(C[C@@H](O)C[C@@H](O)[C@H](O)CC[C@@H](O)C[C@@H](O)CC(=O)O[C@H]1C)C[C@H](O)[C@H]2C(=O)O [Amphotericin B] (concentration: 25 µM) | 1.016 ± 0.0092
COc1cc(NC(C)CCCN)c2ncccc2c1 (centres undefined) [Primaquine Phosphate] (concentration: 25 µM) | 1.01 ± 0.028
Cc1c(OCC(F)(F)F)ccnc1C[S+]([O-])c1nc2ccccc2[nH]1 (centres undefined) [Lansoprazole] (concentration: 25 µM) | 0.927 ± 0.027
CC(=O)OC[C@H]1O[C@@H]([S-])[C@H](OC(C)=O)[C@@H](OC(C)=O)[C@@H]1OC(C)=O.CCP(CC)CC.[Au+] [Auranofin] (concentration: 250 nM) | 0.9833 ± 0.0086
C[n+]1ccccc1/C=N/O [Pralidoxime Chloride] (concentration: 25 µM) | 1.08 ± 0.037
C[C@@H]1C/C=C/C=C/C=C/C=C/[C@H](O[C@@H]2O[C@H](C)[C@@H](O)[C@H](N)[C@@H]2O)C[C@@H]2O[C@](O)(C[C@@H](O)C[C@H]3O[C@@H]3/C=C/C(=O)O1)C[C@H](O)[C@H]2C(=O)O [Natamycin] (concentration: 25 µM) | 0.951 ± 0.015
CCOC(=O)C1=C[C@@H](OC(CC)CC)[C@H](NC(C)=O)[C@@H](N)C1 [Oseltamivir Phosphate] (concentration: 25 µM) | 0.932 ± 0.023
S=c1[nH]cnc2nc[nH]c12 [Mercaptopurine Hydrate] (concentration: 25 µM) | 1.08 ± 0.047
CN(CCOc1ccc(NS(C)(=O)=O)cc1)CCc1ccc(NS(C)(=O)=O)cc1 [Dofetilide] (concentration: 25 µM) | 0.962 ± 0.015
CCC[C@@H]1C[C@@H](C(=O)N[C@@H]([C@H]2O[C@H](SC)[C@H](O)[C@@H](O)[C@H]2O)[C@H](C)Cl)N(C)C1 [Clindamycin·HCl] (concentration: 25 µM) | 1.07 ± 0.062
CCCc1nc(C(C)(C)O)c(C(=O)O)n1Cc1ccc(-c2ccccc2-c2nnn[nH]2)cc1 [Olmesartan] (concentration: 25 µM) | 0.97 ± 0.034
O=C(c1ccc(OCCN2CCCCC2)cc1)c1c(-c2ccc(O)cc2)sc2cc(O)ccc12 [Raloxifene·HCl] (concentration: 25 µM) | 0.891 ± 0.016
O=C(O)CCNC(=O)c1ccc(/N=N/c2ccc(O)c(C(=O)O)c2)cc1 [Balsalazide] (concentration: 25 µM) | 0.964 ± 0.013
